PubChem BioAssay (NCATS)
Results filed as inconclusive are left out. Active and inactive are the calls of the source. Unless noted, calls follow the shape of the dose curve; as a rule, active = well fitted curve in the direction sought with a large enough effect; inconclusive = small, poorly fitted or top-dose-only effect, or another doubt; inactive = no such curve, though single readings can be large; an effect the other way counts as inactive or inconclusive.

Columns and labels:
[1] = qHTS assay for measurement of the activity of small molecule inhibitors on Zika virus induced Caspase-3 activity in human astrocytoma cells (AID 1224859)
In short: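 Caspase activation in ZIKV-infected SNB-19 cells (2 FFU/cell, 6 h) measured by Caspase-Glo 3/7 luminescence after 30 min RT; compound pre-incubated 1 h; normalised to uninfected and infected controls.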

[2] = P-glycoprotein substrates identified in KB-8-5-11 adenocarcinoma cell line, qHTS therapeutic library screen (AID 1346987); also: series mostly up to about 44 µM; nearly all actives have a fitted effect of over 65% in size
In short: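 KB-8-5-11: colchicine-selected sub-line of KB-3-1 over-expressing P-gp; assay medium lacked colchicine. 72 h drug exposure at 37 degree C, CellTiter-Glo.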

[3] = qHTS of pediatric cancer cell lines to identify multiple opportunities for drug repurposing: Primary screen for DAOY cells (AID 1347090); also: nearly all actives have a fitted effect of over 55% in size; also: potency is read from the fitted curve at half-maximal effect
In short: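 Eight- or eleven-point concentration series, 48 h treatment at 37 degrees C in growth media; readout CellTiter-Glo luminescence. Potency and efficacy were taken from the concentration-response curves.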

[4] = Natriuretic polypeptide receptor (hNpr1) antagonism - Pilot counterscreen GloSensor control cell line (AID 1347045; calls by dose curve; also: potency is read from the fitted curve at half-maximal effect)
In short: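 HEK293 cells carrying the GloSensor cGMP sensor (GIP/pGS-40F) were loaded with 2% GloSensor reagent for 2 h, exposed to compounds for 30 min, and then stimulated with 50 uM sodium nitroprusside for 20 min at room temperature.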

[5] = biological target: Atrial natriuretic peptide receptor 1 (Homo sapiens) (UniProt P16066); test: Natriuretic polypeptide receptor (hNpr1) antagonism - Pilot screen (AID 1347049; calls by dose curve;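 also: agonist-evoked cGMP luminescence read 20 min after hNppA addition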; also: potency is read from the fitted curve at half-maximal effect)
In short: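 HEK293 cells co-expressing hNpr1 and the GloSensor pGS-40F cGMP luciferase sensor were preloaded with 2% GloSensor reagent for 2 h. Compounds were added for 30 min at room temperature, then cells were stimulated with 0.1 nM hNppA for 20 min before luminescence readout.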

[6] = biological target: Atrial natriuretic peptide receptor 2 (Homo sapiens) (UniProt P20594); test: Natriuretic polypeptide receptor (hNpr2) antagonism - Pilot subtype selectivity assay (AID 1347050; calls by dose curve; also: potency is read from the fitted curve at half-maximal effect)
In short: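 cGMP-sensor HEK293/hNpr2 cells; 2% GloSensor reagent 2 h RT; compounds 30 min; baseline luminescence read; 1 nM hNppC agonist 20 min RT; final luminescence read by CCD camera. Antagonism = reduced post-agonist signal.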

[7] = biological target: Parathyroid hormone/parathyroid hormone-related peptide receptor (Homo sapiens) (UniProt Q03431); test: qHTS for PTHR1 Agonists: Optimization Screen against the NCGC LOPAC library (AID 1347079);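 also: GloSensor cAMP luminescence in HEK-293 GP2 cells expressing human PTHR1 with IBMX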
In short: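 Compounds were tested across a qHTS titration. PTHR1-expressing GP2 cells report cAMP rises via GloSensor luminescence after 1 hr compound exposure at 37C with IBMX present.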

[8] = NS1 protein of Zika virus - qHTS assay to identify small molecule inhibitors in human HEK 293 cells (AID 1347053); also: series mostly up to about 46 µM; nearly all actives have a fitted effect of over 55% in size
In short: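 Following 20 h seeding, HEK 293 cells took compound, then 1 h later ZIKV MR766 (MOI = 0.5). Incubation ran 24 h at 37 C before TR-FRET detection of NS1; a drop in signal indicates inhibition.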

[9] = biological target: T1, Tyrosine-protein phosphatase non-receptor type substrate 1 (Homo sapiens) + Leukocyte surface antigen CD47 (Homo sapiens) (UniProt P78324+Q08722); test: CD47-SIRPalpha protein protein interaction - LANCE assay qHTS validation (AID 1347057; active = well fitted curve in the direction sought with a large enough effect in the signal ratio, with a control signal flat, not every such curve was filed as active; the % refers to the signal ratio; also: series mostly up to about 38 µM)
In short: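 First, His-tagged CD47 and Eu-labelled anti-His antibody met the compound for 30 min; next, site-specifically biotinylated SIRPalpha was added for 30 min; finally streptavidin-APC was added before reading the TR-FRET ratio.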

[10] = biological target: T1, Tyrosine-protein phosphatase non-receptor type substrate 1 (Homo sapiens) + Leukocyte surface antigen CD47 (Homo sapiens); test: CD47-SIRPalpha protein protein interaction - HTRF assay qHTS validation (AID 1347058; active = well fitted curve in the direction sought with a large enough effect in the signal ratio, not every such curve was filed as active; the % refers to the signal ratio; also: series mostly up to about 38 µM)
In short: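 TR-FRET read (Ch1/Ch2 ratio) of soluble extracellular CD47 and Avi-biotinylated SIRPalpha domains in PBS pH 7.4 with 0.05% IGEPAL; 7-point compound titration. Sequential 30 min room-temperature steps; non-biotinylated SIRPalpha as control inhibitor.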

[11] = biological target: T1, Tyrosine-protein phosphatase non-receptor type substrate 1 (Homo sapiens) + Leukocyte surface antigen CD47 (Homo sapiens); test: CD47-SIRPalpha protein protein interaction - Alpha assay qHTS validation (AID 1347059);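 also: bead proximity luminescence from CD47 binding SIRPalpha after compound preincubation with SIRPalpha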
In short: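 Soluble extracellular domains: Avi-tag biotinylated SIRPalpha (25 nM) preincubated 30 min RT with compound, then 6His-CD47 (12.5 nM) 30 min; Ni-NTA acceptor and streptavidin donor beads (10 ug/mL) 30 min, AlphaScreen read. PBS pH 7.4, 0.05% IGEPAL.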

Measured: Potency

Chain of Atrial natriuretic peptide receptor 1 (Homo sapiens) (P16066 whole entry, looked up): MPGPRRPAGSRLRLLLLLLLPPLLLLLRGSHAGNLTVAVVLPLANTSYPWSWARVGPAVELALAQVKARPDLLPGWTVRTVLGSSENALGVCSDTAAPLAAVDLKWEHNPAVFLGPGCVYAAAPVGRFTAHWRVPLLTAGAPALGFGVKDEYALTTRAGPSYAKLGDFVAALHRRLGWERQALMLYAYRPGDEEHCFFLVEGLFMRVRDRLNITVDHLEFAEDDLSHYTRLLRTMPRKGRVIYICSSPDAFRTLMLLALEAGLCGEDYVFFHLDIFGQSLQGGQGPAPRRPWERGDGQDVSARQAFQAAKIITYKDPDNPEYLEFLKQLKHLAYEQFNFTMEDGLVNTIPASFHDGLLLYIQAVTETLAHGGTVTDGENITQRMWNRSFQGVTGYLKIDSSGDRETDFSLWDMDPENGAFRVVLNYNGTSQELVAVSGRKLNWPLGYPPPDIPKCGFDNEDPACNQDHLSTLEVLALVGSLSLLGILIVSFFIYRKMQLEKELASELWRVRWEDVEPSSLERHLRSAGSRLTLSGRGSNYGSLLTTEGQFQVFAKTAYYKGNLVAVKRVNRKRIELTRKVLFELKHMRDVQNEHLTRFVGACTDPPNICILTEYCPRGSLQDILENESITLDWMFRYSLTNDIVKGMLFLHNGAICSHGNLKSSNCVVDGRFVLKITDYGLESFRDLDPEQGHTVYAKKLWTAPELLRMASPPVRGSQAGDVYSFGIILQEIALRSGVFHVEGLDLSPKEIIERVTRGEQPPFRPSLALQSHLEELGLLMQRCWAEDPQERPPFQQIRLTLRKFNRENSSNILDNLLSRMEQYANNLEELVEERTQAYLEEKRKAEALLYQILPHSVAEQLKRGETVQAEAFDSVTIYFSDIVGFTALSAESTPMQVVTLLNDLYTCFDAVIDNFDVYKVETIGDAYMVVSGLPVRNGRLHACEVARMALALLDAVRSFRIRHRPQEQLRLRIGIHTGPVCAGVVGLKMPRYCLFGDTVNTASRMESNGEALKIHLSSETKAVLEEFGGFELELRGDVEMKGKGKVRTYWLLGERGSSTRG
Chain of Atrial natriuretic peptide receptor 2 (Homo sapiens) (P20594 whole entry, looked up): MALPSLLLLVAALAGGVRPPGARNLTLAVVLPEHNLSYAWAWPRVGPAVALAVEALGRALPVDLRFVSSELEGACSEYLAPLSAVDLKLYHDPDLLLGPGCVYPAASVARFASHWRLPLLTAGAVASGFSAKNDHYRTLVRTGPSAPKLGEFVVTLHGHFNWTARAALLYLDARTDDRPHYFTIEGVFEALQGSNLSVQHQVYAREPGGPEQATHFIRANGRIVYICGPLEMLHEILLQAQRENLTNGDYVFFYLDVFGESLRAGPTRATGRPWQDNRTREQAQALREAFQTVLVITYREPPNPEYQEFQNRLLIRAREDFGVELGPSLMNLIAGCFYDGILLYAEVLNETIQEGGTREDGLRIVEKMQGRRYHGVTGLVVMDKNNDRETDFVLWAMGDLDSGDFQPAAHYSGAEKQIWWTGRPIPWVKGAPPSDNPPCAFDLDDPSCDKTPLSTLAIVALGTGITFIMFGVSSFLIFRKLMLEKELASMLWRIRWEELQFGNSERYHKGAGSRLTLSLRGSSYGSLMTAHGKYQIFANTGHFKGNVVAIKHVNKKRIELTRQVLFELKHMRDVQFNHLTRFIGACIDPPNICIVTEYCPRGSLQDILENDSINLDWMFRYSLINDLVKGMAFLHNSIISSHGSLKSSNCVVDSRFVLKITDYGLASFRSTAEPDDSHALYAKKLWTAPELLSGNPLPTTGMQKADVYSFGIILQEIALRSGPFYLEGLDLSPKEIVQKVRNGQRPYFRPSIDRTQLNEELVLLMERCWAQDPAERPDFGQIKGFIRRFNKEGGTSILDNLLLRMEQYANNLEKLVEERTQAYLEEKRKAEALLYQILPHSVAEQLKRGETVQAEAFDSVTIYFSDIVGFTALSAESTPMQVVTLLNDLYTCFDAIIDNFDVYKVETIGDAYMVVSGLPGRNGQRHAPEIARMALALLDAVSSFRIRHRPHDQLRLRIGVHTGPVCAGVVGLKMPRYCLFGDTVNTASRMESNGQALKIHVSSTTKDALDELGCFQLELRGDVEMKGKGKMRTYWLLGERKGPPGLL
Chain of Parathyroid hormone/parathyroid hormone-related peptide receptor (Homo sapiens) (Q03431 whole entry, looked up): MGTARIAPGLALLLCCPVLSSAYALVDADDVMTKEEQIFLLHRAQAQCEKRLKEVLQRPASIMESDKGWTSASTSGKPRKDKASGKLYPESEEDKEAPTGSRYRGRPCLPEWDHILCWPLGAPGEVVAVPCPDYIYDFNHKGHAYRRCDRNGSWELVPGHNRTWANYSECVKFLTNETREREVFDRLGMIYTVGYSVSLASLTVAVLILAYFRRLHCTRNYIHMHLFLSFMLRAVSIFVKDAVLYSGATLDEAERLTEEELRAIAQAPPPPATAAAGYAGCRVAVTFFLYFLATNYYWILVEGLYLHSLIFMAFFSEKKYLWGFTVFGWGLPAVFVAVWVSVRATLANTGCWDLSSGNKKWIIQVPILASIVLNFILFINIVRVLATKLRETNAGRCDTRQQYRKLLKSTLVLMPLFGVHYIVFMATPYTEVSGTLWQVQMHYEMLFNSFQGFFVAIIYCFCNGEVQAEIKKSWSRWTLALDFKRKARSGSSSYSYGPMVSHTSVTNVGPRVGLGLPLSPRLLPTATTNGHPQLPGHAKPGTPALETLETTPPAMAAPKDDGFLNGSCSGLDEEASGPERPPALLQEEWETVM
T1 sequence (P78324 whole entry, looked up): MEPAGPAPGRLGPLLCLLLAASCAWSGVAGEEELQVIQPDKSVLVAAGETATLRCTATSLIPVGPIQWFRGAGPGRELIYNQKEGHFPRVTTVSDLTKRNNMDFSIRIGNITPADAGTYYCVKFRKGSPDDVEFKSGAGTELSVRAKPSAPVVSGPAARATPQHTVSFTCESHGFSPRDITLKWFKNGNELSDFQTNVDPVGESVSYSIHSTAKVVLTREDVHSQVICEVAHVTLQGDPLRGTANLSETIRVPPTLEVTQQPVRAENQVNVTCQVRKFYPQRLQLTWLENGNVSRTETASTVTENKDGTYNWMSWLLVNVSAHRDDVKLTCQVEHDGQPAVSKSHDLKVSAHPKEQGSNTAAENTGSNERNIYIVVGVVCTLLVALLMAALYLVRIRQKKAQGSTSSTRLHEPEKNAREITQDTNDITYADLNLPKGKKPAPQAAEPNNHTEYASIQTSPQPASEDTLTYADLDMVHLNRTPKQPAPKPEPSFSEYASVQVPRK
T1 sequence (Q08722 whole entry, looked up): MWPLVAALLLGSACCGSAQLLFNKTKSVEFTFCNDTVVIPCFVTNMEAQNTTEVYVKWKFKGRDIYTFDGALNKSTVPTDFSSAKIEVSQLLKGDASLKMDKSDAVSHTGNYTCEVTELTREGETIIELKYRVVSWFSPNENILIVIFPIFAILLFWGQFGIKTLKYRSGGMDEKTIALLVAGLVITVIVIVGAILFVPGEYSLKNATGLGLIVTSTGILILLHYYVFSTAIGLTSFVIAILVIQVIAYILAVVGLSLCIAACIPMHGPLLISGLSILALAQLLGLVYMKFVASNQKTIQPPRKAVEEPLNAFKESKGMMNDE

Nc1ccc([N+](=O)[O-])cc1O
inactive: [1] | [2]
active: [3] 1 nM

CCCC1(C)C(C#N)(C#N)C1(C#N)C#N
active: [4] 5.85 µM | [5] 8.49 µM | [6] 4.65 µM
inactive: [1] | [7]

Nc1nc(Cl)nc2c1ncn2[C@@H]1O[C@H](CO)[C@@H](O)[C@H]1O
not listed: [2] | [3]
inactive: all other assays above

CC(C)CC(NP(=O)(O)O[C@@H]1O[C@@H](C)[C@H](O)[C@@H](O)[C@H]1O)C(=O)NC(Cc1c[nH]c2ccccc12)C(=O)O (some centres undefined)
not listed: [2] | [3] | [8]
inactive: all other assays above

CC(=O)/C=C1\C(=O)N(C)c2ccccc21
inactive: [1] | [9] | [11] | [7]
active: [4] 9.27 µM | [6] 14.7 µM

O=C1C(SCCO)=C(SCCO)C(=O)c2ccccc21
inactive: [1] | [9] | [11] | [7]
active: [4] 2.07 µM | [5] 5.36 µM | [6] 2.93 µM

Nc1ncnc2c1ncn2[C@@H]1O[C@H](COP(=O)(O)CP(=O)(O)OP(=O)(O)O)[C@@H](O)[C@H]1O
not listed: [2] | [3] | [8]
inactive: all other assays above

CSc1nc(N)c2ncn([C@@H]3O[C@H](COP(=O)(O)OP(=O)(O)OP(=O)(O)O)[C@@H](O)[C@H]3O)c2n1
not listed: [2] | [3] | [5]
inactive: all other assays above

Cc1ccc(C(=O)O[C@H](C(=O)O)[C@@H](OC(=O)c2ccc(C)cc2)C(=O)O)cc1 (tested in a mixture with another compound)
inactive: [1] | [4] | [6] | [7]

CC(=O)SCC[N+](C)(C)C
not listed: [2] | [3] | [5]
inactive: all other assays above

C[N+]1(C)CCC(OC(=O)C(c2ccccc2)c2ccccc2)CC1
not listed: [2] | [3]
inactive: all other assays above

CC1OC1P(=O)(O)O (centres undefined)
not listed: [2] | [3] | [4]
inactive: all other assays above

CNc1ncnc2c1ncn2[C@@H]1O[C@H](CO)[C@@H](O)[C@H]1O
not listed: [2] | [3] | [4]
inactive: all other assays above

CC(C)(C)c1ccc(S(=O)(=O)/C=C/C#N)cc1
inactive: [1] | [9] | [10] | [11] | [7]
active: [4] 6.56 µM | [6] 7.36 µM

S=c1[nH]c2ccccc2s1
inactive: [1] | [2] | [8] | [3]

CN1C2CCC1CC(OC(=O)C(O)c1ccccc1)C2 (centres undefined)
not listed: [2] | [3]
inactive: all other assays above

CCCCCCCCCCCCCCCCCCNC(=O)OCC(COP(=O)([O-])OCC[n+]1ccsc1)OC (centres undefined)
inactive: [1] | [5] | [6] | [7]

CN1CCc2cc(O)c(O)cc2C(c2ccccc2)C1 (centres undefined)
inactive: [1] | [6] | [7]

N.N.N.N.N.N.N.N.N.N.N.N.N.N.O.O.[Ru+4].[Ru+5].[Ru+5]
inactive: [1] | [5] | [6] | [8] | [7]

CNC(=O)[C@H]1O[C@@H](n2cnc3c(NCc4cccc(I)c4)ncnc32)[C@H](O)[C@@H]1O
not listed: [2] | [3] | [4] | [5]
inactive: all other assays above

C=C[C@@H]1CN2CC[C@@H]1C[C@H]2[C@H](O)c1ccnc2ccc(OC)cc12
inactive: [1] | [5] | [6] | [8] | [7]

CC(C)ON([C@@H](C(=O)NO)C(C)C)S(=O)(=O)c1ccc(-c2ccccc2)cc1
inactive: [1] | [5] | [6] | [7]
